This passage reports morphology score and SARS-CoV-2 infection rate results from the supplement of paper PMC13380429.

The test system of assay [1] is Vero E6 infected with SARS-CoV-2. The assay is described as follows: morphology score (similarity to uninfected cells); higher = more like uninfected cells. The note with it: 24 h.
Assay [2] has the same test system. Briefly: SARS-CoV-2 infection rate relative to infected DMSO; higher = more infection, active = 60 or less. The note with it: 24 h.

SMILES strings stand for the structures.

`Cn1cc(C2=C(c3cn(C4CCN(Cc5ccccn5)CC4)c4ccccc34)C(=O)NC2=O)c2ccccc21` [enzastaurin] (10 µM) came in with a morphology score in assay [1] of -0.0103. Besides, the SARS-CoV-2 infection rate in assay [2] was 112% (inactive).

Regarding `C[N+]12CCC(CC1)C(OC(=O)C(O)(c1ccccc1)c1ccccc1)C2` (stereo unspecified) [clidinium] (10 µM), the morphology score in assay [1] is -0.064. Moreover, in assay [2], the SARS-CoV-2 infection rate is 95% (inactive).

As to `CS[C@H]1SC[C@H]2C(=O)N(C)[C@@H](C(C)C)C(=O)OC[C@@H](NC(=O)c3cnc4ccccc4n3)C(=O)N[C@@H](C)C(=O)N(C)[C@@H]1C(=O)N(C)[C@@H](C(C)C)C(=O)OC[C@@H](NC(=O)c1cnc3ccccc3n1)C(=O)N[C@@H](C)C(=O)N2C` [echinomycin] (0.833333 µM), in assay [1], the morphology score is -0.0512. The SARS-CoV-2 infection rate in assay [2] was 96% (inactive).

For `COc1ccc2c(O[C@@H]3C[C@H]4C(=O)N[C@]5(C(=O)NS(=O)(=O)C6CC6)C[C@H]5/C=C\CCCCN(C)C(=O)[C@@H]4C3)cc(-c3nc(C(C)C)cs3)nc2c1C` [simeprevir] (10 µM), the morphology score in assay [1] was 0.0609. In addition, the SARS-CoV-2 infection rate in assay [2] is 88.5% (inactive).

Compound `O=S(=O)(O)c1ccc2[nH]c(-c3ccccc3)nc2c1` [phenylbenzimidazole-sulfonic-acid] (10 µM) showed a morphology score in assay [1] of 0.087. In addition, the SARS-CoV-2 infection rate in assay [2] is 104% (inactive).

Compound `Cc1ccc2c(N3CCN(CCc4cccc(N5CCNC5=O)c4)CC3)cccc2n1` (10 µM) showed a morphology score in assay [1] of 0.325. In addition, in assay [2], the SARS-CoV-2 infection rate was 84% (inactive).

In assay [1], `COc1cc(OC)c(C(=O)CCCN2CCCC2)c(OC)c1` [buflomedil] (10 µM) came in with a morphology score of 0.0545. The SARS-CoV-2 infection rate in assay [2] was 102% (inactive).

Regarding `C/C(=C\CNc1ncnc2[nH]cnc12)CO` [zeatin] (10 µM), the morphology score in assay [1] was -0.0215. Besides, the SARS-CoV-2 infection rate in assay [2] was 106% (inactive).
